{"source": "PubChem BioAssay AID680", "about": "(PCMD, 2007)", "note": "Out of some 62,000 compounds screened, about 120 (0.19%) were called active. The full list was thinned out, with actives kept by preference. Unmarked numbers belong to inactive results. Rule as the data show it: active = inhibition above about 20% (passing the limit was not always enough); inactive = the rest."}
{"target": "Coagulation factor XI (Homo sapiens) (UniProt P03951)", "sequence (P03951 19-387 limits assumed)": "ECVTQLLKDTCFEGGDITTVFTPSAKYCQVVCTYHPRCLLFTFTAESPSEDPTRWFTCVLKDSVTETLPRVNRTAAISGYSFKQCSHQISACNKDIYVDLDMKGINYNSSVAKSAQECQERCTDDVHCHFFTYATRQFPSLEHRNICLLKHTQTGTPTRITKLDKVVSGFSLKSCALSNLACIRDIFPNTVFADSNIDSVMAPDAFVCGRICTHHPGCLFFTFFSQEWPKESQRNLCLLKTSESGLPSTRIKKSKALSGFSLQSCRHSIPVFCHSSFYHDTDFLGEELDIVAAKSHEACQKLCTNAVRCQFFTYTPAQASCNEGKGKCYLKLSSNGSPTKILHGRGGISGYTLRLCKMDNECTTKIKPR", "sequence (P03951 388-625 limits assumed)": "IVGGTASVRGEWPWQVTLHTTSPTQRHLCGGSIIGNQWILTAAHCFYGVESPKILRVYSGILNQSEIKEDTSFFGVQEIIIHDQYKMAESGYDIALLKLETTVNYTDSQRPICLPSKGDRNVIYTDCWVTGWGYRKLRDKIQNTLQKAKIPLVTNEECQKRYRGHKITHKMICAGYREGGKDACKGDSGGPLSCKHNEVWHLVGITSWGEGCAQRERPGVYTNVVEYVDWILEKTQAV", "experiment": "human factor XIa inhibition by mixtures – biochemical, 10-compound mixtures, primary screen (AID 680);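 also: each value is inhibition by a whole ten-compound pool holding the compound; 0% = enzyme with no mixture and 100% = wells lacking enzyme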", "conditions": "purified FXIa, fluorogenic substrate, pooled mixtures; at 5 µM; active compounds read high"}
{"smiles": "CCOC(=O)C1=C(C)NC(C)=C(C(=O)OCC)C1C1=COCCO1", "inhibition": "-9.31%"}
{"smiles": "COC(=O)c1ccc(CN(c2ccccc2OC)S(=O)(=O)c2cccs2)o1", "inhibition": "-7.66%"}
{"smiles": "CC(C)(C)c1csc(NC2=NS(=O)(=O)c3ccccc32)n1", "inhibition": "0.915%"}
{"smiles": "O=C(c1ccccc1)c1ccc2nc(N3CCCCC3)c3nncn3c2c1", "inhibition": "5.07%"}
{"smiles": "O=C1OC(NC(=O)c2ccccc2)C(N2CCOCC2)=C1Cl", "note": "(stereo unspecified)", "inhibition": "1.5%"}
{"smiles": "CC12CN(Cc3ccccc3)CC(C)(CN(Cc3ccccc3)C1)C2=NO", "inhibition": "-5.8%"}
{"smiles": "CN(Cc1ccccc1)Cc1ccccc1F", "inhibition": "11%"}
{"smiles": "CC1COC2C(O1)N(S(C)(=O)=O)CCN2S(C)(=O)=O", "note": "(stereo unspecified)", "inhibition": "1.71%"}
{"smiles": "O=S(=O)(NCCNS(=O)(=O)c1ccccc1)c1ccccc1", "inhibition": "-3.77%"}
{"smiles": "Cc1cc(NS(=O)(=O)c2ccccc2)no1", "inhibition": "7.83%"}
{"smiles": "CCN1C(=O)/C(=C2\\SC(N3CCCCC3)=NC2=O)c2ccccc21", "inhibition": "-7.47%"}
{"smiles": "COc1cc2cc(CN(CCN3CCCC3)C(=O)Nc3ccccc3Cl)c(=O)[nH]c2cc1OC", "inhibition": "2.35%"}
{"smiles": "CCOC(=O)c1c(-n2cnnn2)sc(C)c1C", "inhibition": "13.6%"}
{"smiles": "Brc1cccc(-c2nnc3n2CCC3)c1", "inhibition": "2.48%"}
{"smiles": "CCOCCOC(=O)C1=C(C)N(C)C(=O)NC1c1ccccc1F", "note": "(stereo unspecified)", "inhibition": "5%"}
{"smiles": "C=CCn1c(SCc2nnc(-c3ccccc3)o2)nnc1C(O)c1ccccc1", "note": "(stereo unspecified)", "inhibition": "-17.4%"}
{"smiles": "CN(C)CCCNC(=O)c1ccc2[nH]c3ccccc3c2c1", "inhibition": "3.52%"}
{"smiles": "O=C(Nc1ccn(Cc2ccc(F)cc2)n1)c1ccncc1", "inhibition": "1.2%"}
{"smiles": "CN(C)CCNC(CC(=O)Nc1ccc(Cl)c(Cl)c1)C(=O)O", "note": "(stereo unspecified)", "inhibition": "0.68%"}
{"smiles": "C=C(C)COc1ccc(-c2n[nH]c(C)c2-c2ccccc2OC)c(O)c1", "inhibition": "21.4% (active)"}
{"smiles": "Cc1ccc2nc(NCCCNC(=O)c3cnccn3)c(C#N)cc2c1", "inhibition": "-0.515%"}
{"smiles": "COc1ccc(Cn2c(=O)sc3ccccc32)cc1OC", "inhibition": "-0.795%"}
{"smiles": "CCOC(=O)CSc1nnc(CNC(=O)Cc2ccccc2)n1-c1ccccc1OC", "inhibition": "13.1%"}
{"smiles": "CCc1c(C)nc2ncnn2c1N1CCC(C(=O)NCc2ccc3c(c2)OCO3)CC1", "inhibition": "8.05%"}
{"smiles": "CN1CCN(c2cc(=O)n(-c3ccc(Cl)cc3)c(=O)[nH]2)CC1", "inhibition": "-10.3%"}
{"smiles": "CCOc1ccccc1NC(=O)C1CCN(S(=O)(=O)c2c(C)nn(C)c2C)CC1", "inhibition": "9%"}
{"smiles": "O=C(OC(C(=O)NC1CCCC1)c1ccc(F)cc1)c1ccno1", "note": "(stereo unspecified)", "inhibition": "7.23%"}
{"smiles": "CCN(CC)CCCNC(=O)c1cc(-c2cccc(Cl)c2)on1", "inhibition": "5.02%"}
{"smiles": "O=C(CC1(O)C(=O)N(CN2CCOCC2)c2ccccc21)c1ccccc1", "note": "(stereo unspecified)", "inhibition": "4.51%"}
{"smiles": "Fc1ccc(-c2nnc(CSc3nnc(-c4ccc5c(c4)OCO5)o3)o2)cc1", "inhibition": "0.485%"}
{"smiles": "CCOC(=O)C1CCN(C(=O)COc2cc(C)c(Br)c(C)c2)CC1", "inhibition": "-1.91%"}
{"smiles": "Cc1cccc(NC(=O)C2CCCN2S(=O)(=O)c2ccc(F)cc2)c1C", "note": "(stereo unspecified)", "inhibition": "23.4% (active)"}
{"smiles": "N=c1c2c3c(sc2ncn1CCCN1CCOCC1)CCCCC3", "inhibition": "42.3%"}
{"smiles": "CCCCN(C)C(=O)C1CCN(Cc2ccccn2)CC1", "inhibition": "-2.55%"}
{"smiles": "COC(=O)c1c(NC(=O)c2cccs2)sc2c1CCCC2", "inhibition": "5.01%"}
{"smiles": "Fc1ccccc1OCCSc1nc2ccccc2o1", "inhibition": "5.06%"}
{"smiles": "CC(C)(C)c1ccc(C(=O)NCCC(=O)NCc2ccco2)cc1", "inhibition": "3.48%"}
{"smiles": "CCOC(=O)c1c(C)nc(-c2ccccc2)nc1NC(=O)C(C)C", "inhibition": "5.54%"}
{"smiles": "O=C(CN1CCN(c2ccccc2F)CC1)c1ccc2c(c1)OCO2", "inhibition": "4.78%"}
{"smiles": "C=CCN(c1ccc(C(N)=O)cc1)S(C)(=O)=O", "inhibition": "9.34%"}
{"smiles": "CCOc1ccc(N=C2SC(C(=O)O)CC(=O)N2C)cc1", "note": "(stereo unspecified)", "inhibition": "-15.5%"}
{"smiles": "c1ccc(COc2nsnc2N2CCOCC2)cc1", "inhibition": "11.9%"}
{"smiles": "COc1ccc(CCN2CNc3c(c(=O)n(C)c(=O)n3C)C2)cc1OC", "inhibition": "10.4%"}
{"smiles": "CN(CCCC(=O)Nc1nccs1)S(=O)(=O)c1ccc(Cl)cc1", "inhibition": "2.62%"}
{"smiles": "Cc1c2cn[nH]c(=O)c2c(C)n1Cc1ccc(F)cc1", "inhibition": "3.31%"}
{"smiles": "CCOc1ccc(/C(O)=C2/C(=O)C(=O)N(Cc3cccnc3)C2c2ccc(N(C)C)cc2)c(C)c1", "note": "(stereo unspecified)", "inhibition": "-2.04%"}
{"smiles": "CCOC(=O)Cn1c(CN(Cc2ccccc2)Cc2ccccc2)nc2c1c(=O)[nH]c(=O)n2C", "inhibition": "-7.29%"}
{"smiles": "CCOC(=O)N1CCC(Nc2c(NCCCN3CCN(c4ccc(OC)cc4)CC3)c(=O)c2=O)CC1", "inhibition": "12.6%"}
{"smiles": "Cc1ccc2nc(-c3ccc(SCC(=O)Nc4cc(C)on4)nc3)[nH]c2c1", "inhibition": "-9.14%"}
{"smiles": "COC(=O)CNS(=O)(=O)c1ccc(Cc2ccc(S(=O)(=O)NCC(=O)OC)cc2)cc1", "inhibition": "13.4%"}
{"smiles": "COC(=O)[C@H](Cc1ccccc1)NC(=O)N1CC(C)OC(C)C1", "note": "(stereo partly specified)", "inhibition": "-17.5%"}
{"smiles": "CCC(=O)c1ccc(OCC(O)CN2C(=O)NC(C)(C)C2=O)cc1", "note": "(stereo unspecified)", "inhibition": "11.4%"}
{"smiles": "Cc1cccc2c1N(CC(=O)OC(C)C)C(=O)C2=O", "inhibition": "1.41%"}
{"smiles": "CC(=O)NC(C)(C)C1CC=C(C)/C(=N\\O)C1", "note": "(stereo unspecified)", "inhibition": "6.99%"}
{"smiles": "CSc1ccc(S(=O)(=O)NCc2ccc(Cl)cc2)cc1", "inhibition": "7.5%"}
{"smiles": "COc1ccc(C)cc1NC(=O)CSc1nc(SC)ns1", "inhibition": "6.14%"}
{"smiles": "CCOC(=O)C(C(=O)OCC)C(C#N)c1ccccc1", "note": "(stereo unspecified)", "inhibition": "3.99%"}
{"smiles": "O=C(CSc1nc2c(cnn2-c2ccc(F)cc2)c(=O)[nH]1)N1CCCCCC1", "inhibition": "2.05%"}
{"smiles": "O=C(CSc1nnc(-c2ccncc2)n1C1CCCCC1)Nc1ccccc1", "inhibition": "8.47%"}
{"smiles": "COc1cccc(NC(=O)CN(C)S(=O)(=O)c2ccc(C)cc2)c1", "inhibition": "-2.5%"}
{"smiles": "CC(C)CCNC(=O)CCNS(=O)(=O)c1ccc(Cl)cc1", "inhibition": "6.13%"}
